High-throughput results from PubChem.
Sm TGR inh: qHTS Assay for the Inhibitors of Schistosoma Mansoni Peroxiredoxins; 360,000 compounds, 3% hits; Potency, µM (series often up to 114 µM), most hits filed as inhibitors; Schistosoma mansoni thioredoxin glutathione reductase (TGR), Q962Y6; AID 485364, 2010; purified TGR, DTNB reduction, TNB absorbance 405 nm; also: nearly all actives have a fitted effect of over 60% in size
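TGR 20 nM + NADPH 100 uM (dispensed conc.), cpd preinc 15 min RT; start with NADPH (500 uM addition) then DTNB (15 mM addition). Kinetic TNB absorbance, 405 nm filter. Four-parameter Hill fit across titration.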
CHX counter: Cycloheximide Counterscreen for Small Molecule Inhibitors of Shiga Toxin; 300,000 compounds, 12% hits; cell reporter, cycloheximide protein synthesis inhibition counterscreen; max response, %; in the data active = max response mostly above about 13%, no sharp cut-off; inactive = mostly below about 14%; also: read at 38.3 µM for the half of the compounds with a filed dose
Pf growth 96h: Primary qHTS for delayed death inhibitors of the malarial parasite plastid, 96 hour incubation | P. falciparum luciferase reporter growth, 96 h | Potency, µM (doses to about 28.7 µM), usual class: inhibitors | 320,000 compounds, 6.9% hits
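Infected RBCs, 2% Hct / 0.05% parasitemia final; luciferase-reporter P. falciparum; cpd 96 h, 37 C, 5% CO2; luciferase detection reagent; luminescence.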
Pf growth 48h: Primary qHTS for delayed death inhibitors of the malarial parasite plastid, 48 hour incubation. P. falciparum luciferase growth in erythrocytes, 48 h. Potency, µM (highest dose often 28.7 µM), hits mostly inhibitors. 310,000 compounds, 5.9% hits
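Luciferase-expressing P. falciparum in infected erythrocytes (2% hematocrit, 0.1% parasitemia final) in RPMI 1640/0.5% Albumax were exposed to compound for 48 hours at 37 C, 5% CO2; growth read as luminescence.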
Shiga inhibitor: A qHTS for Small Molecule Inhibitors of Shiga Toxin; Vero cells, Shiga toxin protein synthesis inhibition reporter; inhibition, % at 38.7 µM; 290,000 compounds, 9.2% hits; in the data active = inhibition mostly above about 28%, no sharp cut-off; inactive = mostly below about 43%
NS1 inh: qHTS Assay for Inhibitors of Influenza NS1 Protein Function | 270,000 compounds, 0.4% hits | Potency, µM (titrated, usually from 46.1 µM); calls by dose curve; also: actives are rising curves; nearly all actives have a fitted effect of over 50% in size
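In this qHTS, NS1 from influenza A is expressed in budding yeast, where it slows growth. Cells are switched from glucose to 2% galactose medium (pH 6.0, -URA), treated with compound, and growth recovery is read at OD600.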
Each line names hits and unclear results; the compound was inactive in the other large screens. Rows were chosen to be rich in hits. Some 21% of all compounds tested hit in one or more screens of this group. Unless noted, calls follow the shape of the dose curve; as a rule, active = well fitted curve in the direction sought with a large enough effect; inconclusive = small, poorly fitted or top-dose-only effect, or another doubt; inactive = no such curve, though single readings can be large; an effect the other way counts as inactive or inconclusive.

Nc1sc(-c2ccccc2)cc1C(=O)O	CHX counter 28.5, Shiga inhibitor 55.2 (no result: Pf growth 48h)
CCN(C(=O)c1cccs1)c1nnc(-c2ccncc2)s1	CHX counter 15.6, Shiga inhibitor active
Cc1ccc(-c2nc3sc4c(c3c(=O)n2N)CC(C)(C)OC4)cc1	none (no result: Pf growth 96h)
CCCCC(=O)Oc1c(S(=O)(=O)c2ccc(C)cc2)c(C)nn1C(C)(C)C	none
CCCCc1nnc(NC(=O)c2ccc(OCc3c(C)noc3C)cc2)s1	Pf growth 96h inconclusive, Pf growth 48h inconclusive (no result: CHX counter, Shiga inhibitor, NS1 inh)
Cc1c([N+](=O)[O-])c(C(=O)NC2CCCCC2)nn1C	none
CCN(CC)CCN1C(=O)c2ccccc2NC1c1ccc(F)cc1 (stereo unspecified)	Pf growth 96h inconclusive, Pf growth 48h inconclusive
CC(C)(C)c1cnnn1-c1ccc(C=O)cc1	none
CN(C)CCNC(=O)C(=O)NCC(c1cccnc1)N1CCN(c2ccccc2)CC1 (stereo unspecified)	none (no result: CHX counter, Pf growth 96h, Pf growth 48h, Shiga inhibitor, NS1 inh)
CCCNC(=O)Nc1ccsc1C(=O)OC	none (no result: NS1 inh)
Cc1ccc(N(C(=O)CCC(=O)Nc2cc(C)on2)C(C(=O)NC2CCCC2)c2cccs2)cc1 (stereo unspecified)	Pf growth 48h 11.7µM (no result: Pf growth 96h)
O=C(Nc1ccccc1)Nc1cccn(Cc2c(F)cccc2Cl)c1=O	CHX counter 60, Shiga inhibitor 95
CC(Sc1nnnn1C)C(=O)Nc1nc(-c2ccc(F)c(F)c2)cs1 (stereo unspecified)	Pf growth 96h inconclusive, Pf growth 48h inconclusive (no result: CHX counter, Shiga inhibitor, NS1 inh)
Cc1cc(C(=O)COC(=O)c2ccncc2)c(C)n1Cc1ccco1	CHX counter 44, Shiga inhibitor 116 (no result: NS1 inh)
O=C(CN1C(=O)COc2ccc(Cl)cc21)Nc1cccc(C(=O)O)c1	none (no result: CHX counter, Pf growth 96h, Pf growth 48h, Shiga inhibitor, NS1 inh)
COc1ccc2nc(-c3ccccc3)cc(C(=O)OCC(=O)N3CC(C)OC(C)C3)c2c1 (stereo unspecified)	Pf growth 96h inconclusive, Pf growth 48h 12µM (no result: CHX counter, Shiga inhibitor, NS1 inh)
Cc1ccc(C)c(N2CCN(C(=O)c3cnc4c(-c5ccccc5)c(C)nn4c3C)CC2)c1	none (no result: CHX counter, Pf growth 96h, Pf growth 48h, Shiga inhibitor, NS1 inh)
N#Cc1c(NC(=S)NC(=O)c2ccccc2)sc2c1CCC2	Sm TGR inh 4µM, CHX counter 32
CCn1nc(C)c(Oc2ccccc2O)c1C	Pf growth 96h 12µM
Cc1cccc(N=C2CSC(=O)N2)c1	none (no result: NS1 inh)
Cc1cc2c(cc1C)CSC(c1ccccc1OC(=O)C(C)C)SC2	Pf growth 96h inconclusive
CC1CCCCC1NC(=O)CN1C(=O)NC(C)(c2cccc(Br)c2)C1=O (stereo unspecified)	none (no result: CHX counter, Shiga inhibitor, NS1 inh)
CCOC(=O)/C(C#N)=C/c1c(N2CCN(Cc3ccc4c(c3)OCO4)CC2)nc2c(C)cccn2c1=O	Pf growth 96h inconclusive, Pf growth 48h 3.7µM
O=C(Nc1ccc(S(=O)(=O)N2CCOCC2)cc1)C1COc2ccccc2O1 (stereo unspecified)	Pf growth 48h inconclusive
CC1Oc2ccccc2OC1C(=O)Nc1ccccn1 (stereo unspecified)	Pf growth 48h 5.86µM
Cc1cc2ccccc2n1CCNC(=O)c1ccccc1	CHX counter 15
COc1ccc(/C=C/c2nc(N)nc(-c3ccccc3O)n2)cc1OC	CHX counter 15, Pf growth 96h inconclusive
COc1ccccc1NC(CC(=O)c1ccccc1)C(=O)OCC(=O)c1ccc(C)cc1 (stereo unspecified)	CHX counter 33, Pf growth 96h inconclusive, Shiga inhibitor 73
Cc1nc(N2CCOCC2)nc(Oc2ccccc2)c1[N+](=O)[O-]	Sm TGR inh 7.1µM
Cc1ccccc1C(=O)NC(=S)NCc1ccccc1	Sm TGR inh 22µM (no result: Shiga inhibitor)
COc1ccc(C(=O)NCCNc2ncc(C(F)(F)F)cc2Cl)cc1[N+](=O)[O-]	Pf growth 96h inconclusive, Pf growth 48h inconclusive
COc1ccc(S(=O)(=O)Nc2ccccc2OC)cc1NC(=O)CC1CC2CCC1C2 (stereo unspecified)	Pf growth 96h inconclusive
COc1ccccc1NC(=O)CSc1nnc(-c2ccoc2C)n1CC1CCCO1 (stereo unspecified)	none
CN(C)CCN(C(=O)COc1ccc(Cl)cc1)c1nc2cc3c(cc2s1)OCO3	CHX counter 21.9, Pf growth 96h inconclusive
OC(COC(c1ccc(Cl)cc1)c1ccc(Cl)cc1)CN1CCN(c2ccccn2)CC1 (stereo unspecified)	Pf growth 96h inconclusive, Pf growth 48h inconclusive
COc1ccc(CCn2nc(C)c([N+](=O)[O-])c2C)cc1	CHX counter 30, Pf growth 96h inconclusive, Pf growth 48h inconclusive, Shiga inhibitor 83
CCN(CC)CCOC(=O)c1ccc(NC(=O)CCCN2C(=O)/C(=C/c3cccs3)SC2=S)cc1	Pf growth 96h inconclusive, Pf growth 48h 5.2µM
CCN(CC)S(=O)(=O)c1ccc2c(c1)N(CC(=O)NCc1ccccc1)C(=O)C1CCCCN21 (stereo unspecified)	none (no result: CHX counter, Pf growth 96h, Pf growth 48h, Shiga inhibitor, NS1 inh)
CCN(CC)CCC(c1ccc(N(C)C)cc1)c1c(OC)cc(OC)c2ccc(=O)oc12 (stereo unspecified)	Pf growth 96h inconclusive, Pf growth 48h 11.7µM
CC(=O)Nc1ccccc1NC(=O)C/C(C)=N/NC(=O)c1cccnc1	Pf growth 96h inconclusive, Shiga inhibitor 48.5
CCCCCCCCCCCCCCCC[n+]1cccc(C(=O)N(CC)CC)c1	Pf growth 96h 2.62µM, Pf growth 48h 5.22µM
CC(=O)c1ccc(NC(=O)CCOc2ccccc2)cc1	none (no result: CHX counter, Pf growth 96h, Pf growth 48h, Shiga inhibitor, NS1 inh)
COC(=O)CCCC1=CC2=C(c3ccccc3)C(=O)C(C)(OC(=O)C3CCCC3)C(=O)C2=CN1CC(C)C (stereo unspecified)	Pf growth 96h inconclusive, Pf growth 48h inconclusive
O=c1ccc(Cc2ccc(Cl)cc2)n[nH]1	none (no result: Sm TGR inh)
COc1ccc(OC)c(C(=O)c2coc3ccc(OC(C)=O)cc23)c1	Shiga inhibitor 38
COc1c(C(=O)Nc2nnc(C3CC3)s2)csc1Cl	CHX counter 36.4, Shiga inhibitor 54.4
CCN1CCN(c2oc(COc3ccc(-c4ccccc4)cc3)nc2C#N)CC1	CHX counter 20, Pf growth 96h inconclusive, Pf growth 48h inconclusive (no result: NS1 inh)
COc1ccccc1NC(=O)CC1S/C(=N/N=C2\CCCc3ccccc32)NC1=O (stereo unspecified)	none (no result: NS1 inh)
Cc1nc2ccc(NC(=O)Cc3ccsc3)cc2s1	CHX counter 27.6 (no result: Pf growth 48h)
Cc1ccc(NC2CCCN(C(=O)c3ccc(-n4ccnc4)cc3)C2)cc1C (stereo unspecified)	Pf growth 96h inconclusive, Pf growth 48h inconclusive
COCCCn1cnc2c(c1=O)c1nc3ccccc3nc1n2-c1ccccc1	none
O=C(c1ccco1)N1CCN(Cc2nc3ccccc3c(=O)n2-c2ccc(F)cc2)CC1	Pf growth 96h 9.28µM (no result: Pf growth 48h)
Cc1ccc(C)c(NC(=O)Cn2c(=O)n(CC3CCCO3)c(=O)c3ccccc32)c1 (stereo unspecified)	none (no result: CHX counter, Pf growth 96h, Pf growth 48h, Shiga inhibitor, NS1 inh)
CCOc1ccc(N2C(=O)S/C(=C\c3ccc(O)c(OCC)c3)C2=O)cc1	Pf growth 96h inconclusive, Pf growth 48h inconclusive
